# Source: PubChem BioAssay (EPA / NIEHS)
# Values joined by “and” are separate entries in the source; they are usually repeats but may differ in a detail not shown here. Identical values can stand only once. Active and inactive are the calls of the source. How the source made its calls, unless noted: active means hit-call score of the fitted dose curve at least 0.9, where 1 is the maximum; inactive means score below 0.9.
# Key:
# [1] = read-out: Macrophage colony-stimulating factor (MCSF), CSF1 (gene 1435); assay: BSK_IMphg_MCSF: BioMAP Diversity Plus: IMphg Assay for Macrophage colony-stimulating factor (MCSF) Biomarker Activity (AID 2284293); settings: primary human endothelial cells with macrophages
# Summary of the method: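 Co-culture of human venular endothelial cells and macrophages, 24 hours of chemical exposure. M-CSF quantified by ELISA, with parallel SRB total-protein staining for cytotoxicity; activity fitted relative to DMSO.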
# [2] = read-out: Interleukin-10 (IL10), IL10 (gene 3586); assay: BSK_IMphg_IL10: BioMAP Diversity Plus: IMphg Assay for Interleukin-10 (IL10) Biomarker Activity (AID 2284294); settings: primary human endothelial cells with macrophages
# Summary of the method: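 Human venular endothelial cells cocultured with macrophages, dosed 24 h; IL-10 measured by ELISA, activity relative to DMSO. Cytotoxicity assessed in parallel cultures by sulforhodamine B total-protein staining.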
# [3] = BSK_IMphg_SRB.Mphg: Macrophage Viability Assessment in the BioMAP Diversity Plus: IMphg Assay (AID 2284295); settings: primary human endothelial cells with macrophages
# Summary of the method: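 Venular endothelial cells co-cultured with macrophages, read 24 h after dosing. Total protein measured by 0.1% SRB staining after 10% TCA fixation, absorbance at 560 nm. Fitted in positive direction against DMSO baseline.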
# [4] = read-out: Thrombomodulin, THBD (gene 7056); assay: BSK_LPS_Thrombomodulin: BioMAP Diversity Plus: LPS Assay for Thrombomodulin Biomarker Activity (AID 2284296); settings: primary human HUVEC with PBMC
# Summary of the method: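 Human umbilical vein endothelial cells co-cultured with PBMC and stimulated with LPS; cell-surface thrombomodulin measured by ELISA 24 hours after compound. Gain or loss versus DMSO; cytotoxicity checked by SRB staining in parallel cultures.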
# CD69, CD69 (gene 969) = assay: BSK_LPS_CD69: BioMAP Diversity Plus: LPS Assay for CD69 Biomarker Activity (AID 2284303); settings: primary human HUVEC with PBMC
# Summary of the method: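 Human umbilical vein endothelial cells co-cultured with PBMC under LPS stimulation, chemical exposure 24 h; cell-surface CD69 measured by ELISA and fitted in the positive direction versus DMSO.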
# [5] = Tanguay_ZF_120hpf_MO24: Oregon State University Tanguay Lab 24 Hour Post-fertilization zebrafish Assay for Mortality (AID 2284389)
# Summary of the method: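 Dechorionated wild-type zebrafish embryos, 1 per well, statically exposed from 6 hpf at 28C, 0.64% DMSO final. Mortality scored as binary present/absent at 24 hpf by brightfield microscopy, relative to DMSO.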
# [6] = Tanguay_ZF_120hpf_CRAN: Oregon State University Tanguay Lab 120 Hour Post-fertilization zebrafish Assay for Craniofacial Malformation (AID 2284397)
# Summary of the method: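 Dechorionated Tropical 5D wild-type zebrafish embryos, one per well, were statically exposed from 6 to 120 hpf at 28C in 0.64% DMSO, with 5uM trimethyltin chloride as positive control. Craniofacial malformation was scored present/absent by brightfield microscopy, relative to DMSO.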
# [7] = Tanguay_ZF_120hpf_AXIS: Oregon State University Tanguay Lab 120 Hour Post-fertilization zebrafish Assay for Axial Malformation (AID 2284398)
# Summary of the method: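 Dechorionated 5D wild-type zebrafish embryos exposed statically, one per well, from 6 to 120 hpf at 28C, 0.64% DMSO. Axial malformation scored as present/absent by brightfield microscopy at 120 hpf; dead embryos not scored.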
# [8] = Tanguay_ZF_120hpf_MORT: Oregon State University Tanguay Lab 120 Hour Post-fertilization zebrafish Assay for Mortality (AID 2284399)
# Summary of the method: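 Dechorionated wild-type Tropical 5D zebrafish embryos, one per well from 6 hpf, static exposure to 120 hpf at 28C in sealed dark plates, 0.64% DMSO final. Mortality scored as binary by brightfield at 24 and 120 hpf.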
# [9] = Tanguay_ZF_120hpf_EDEM: Oregon State University Tanguay Lab 120 Hour Post-fertilization zebrafish Assay for Edema Malformation (AID 2284400)
# Summary of the method: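 Dechorionated Tropical 5D wild-type embryos, one per well, statically exposed from 6 to 120 hpf at 28C in 0.64% DMSO. Edema scored present/absent by brightfield microscopy at 120 hpf; dead embryos not scored; fit versus DMSO.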
# [10] = Tanguay_ZF_120hpf_ANY: Oregon State University Tanguay Lab 120 Hour Post-fertilization zebrafish Assay for Any Mortality and Malformation (AID 2284404)
# Summary of the method: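 Dechorionated Tropical 5D wild-type embryos, one per well from 6 hpf, static exposure in sealed, dark plates at 28C until 120 hpf, 0.64% DMSO final. Brightfield scoring of mortality and malformations as binary presence/absence, pooling 13 morphology endpoints.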
# [11] = CCTE_Padilla_ZF_Score.Craniofacial: CCTE's 144 Hour Post-fertilization zebrafish Assay Score for Craniofacial Malformation, Padilla Lab (AID 2284405)
# Summary of the method: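 Wild-type zebrafish embryos (with chorions), one per well in 10% Hanks', were dosed at 6–8 hpf in sealed plates and kept at 26C. They were rinsed at 5 dpf. At 6 dpf two blinded assessors scored craniofacial malformations by brightfield stereomicroscopy.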
# [12] = CCTE_Deisenroth_5AR_NBTE_donor: CCTE's 5alpha-reductase NanoBRET Target Engagement Assay […], Deisenroth Lab (AID 2284319); settings: actives raise or lower the signal
# Summary of the method: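 Donor NanoLuc luminescence at 460-20 nm is the read-out, serving artifact detection. Transiently expressed SRD5A2-NanoLuc in HEK293T; 5 h total chemical exposure, testosterone tracer added for the final 2 h; fitting bidirectional relative to DMSO baseline.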
# [13] = CCTE_Deisenroth_5AR_NBTE_acceptor: CCTE's 5alpha-reductase NanoBRET Target Engagement Assay - Autofluorescence Screen, Deisenroth Lab (AID 2284321); settings: actives raise or lower the signal;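 further: compound fluorescence in the acceptor channel under 460 nm excitation flags autofluorescence artifacts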
# Summary of the method: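 Acceptor fluorescence intensity was read as an artifact-detection endpoint. Test chemicals at an assumed nominal 100 uM were excited at 460 nm across three independent runs. Activity was fitted bidirectionally against DMSO.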
# SRD5A2 (gene 6716) = assay: CCTE_Deisenroth_5AR_NBTE_ratio: CCTE's 5alpha-reductase NanoBRET Target Engagement Assay - Ratio, Deisenroth Lab (AID 2284322); settings: actives raise or lower the signal
# Summary of the method: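 HEK293T transiently expressing SRD5A2-NanoLuc; cells exposed to chemical (8-point, 10 nM - 29.9 uM) for 5 h total, testosterone tracer added for final 2 h. NanoBRET acceptor/donor ratio (650/460 nm), bidirectional fit vs DMSO.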
# TTR (gene 7276) = assay: CCTE_GLTED_hTTR_0.5uM: CCTE's human Transthyretin (hTTR) Inhibition Assay, with 0.5uM TTR, Great Lakes Toxicology and Ecology Division (GLTED) Lab (AID 2284320)
# Summary of the method: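 Cell-free displacement assay in which human TTR at 0.5 uM was incubated with test chemical for 2 h. Displacement of the ANSA probe was read by fluorescence at 380 nm excitation/475 nm emission. Loss of signal was fitted in the positive direction versus DMSO.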
# SERPINA7 (gene 6906) = assay: CCTE_GLTED_hTBG: CCTE's human Thyroxine-binding Globulin (TBG) Inhibition Assay, Great Lakes Toxicology and Ecology Division (GLTED) Lab (AID 2284343; active means hit-call score of the fitted dose curve at least 0.9, where 1 is the maximum;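 further: active chemicals lower fluorescence versus DMSO baseline by displacing probe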)
# Summary of the method: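 Human TBG incubated 2 h with test chemical; displacement of ANSA probe read by fluorescence, 380 nm excitation/475 nm emission. Loss of signal relative to DMSO.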
# IYD (gene 389434) = assay: CCTE_GLTED_hIYD: CCTE's human Iodotyrosine Deiodinase (xIYD) Inhibition Assay, Great Lakes Toxicology and Ecology Division (GLTED) Lab (AID 2284317; active means hit-call score of the fitted dose curve at least 0.9, where 1 is the maximum;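 further: cell-free human IYD enzyme made in baculovirus insect cells; iodide freed from monoiodotyrosine measured by cerium arsenite color change at 420 nm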)
# Summary of the method: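 hIYD: baculovirus-expressed human IYD deiodinated monoiodotyrosine for 3 h with test chemical; free iodide was measured by Sandell-Kolthoff absorbance at 420 nm and normalized to MNT and DMSO/NaOH controls.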
smiles,measurement,setting,value
C[Si](Cl)(Cl)CCC(F)(F)C(F)(F)C(F)(F)C(F)(F)C(F)(F)C(F)(F)F,outcome,[1],inactive
same,outcome,[2],inactive
same,outcome,[3],inactive
same,outcome,[4],inactive
same,outcome,"CD69, CD69 (gene 969)",inactive
same,outcome,[5],inactive
same,outcome,[6],inactive
same,outcome,[7],inactive
same,outcome,[8],inactive
same,outcome,[9],inactive
same,outcome,[10],inactive
same,outcome,[11],inactive
CC(C)Nc1ccc(NC(C)C)c2c1C(=O)c1ccccc1C2=O,outcome,[12],inactive
same,outcome,[13],inactive
same,AC50,SRD5A2 (gene 6716),3.06 µM (active)
NC(=O)C(F)(F)C(F)(F)C(F)(F)C(F)F,outcome,[1],inactive
same,outcome,[2],inactive
same,outcome,[3],inactive
same,outcome,[4],inactive
same,outcome,"CD69, CD69 (gene 969)",inactive
same,AC50,TTR (gene 7276),45.2 µM (active)
same,outcome,[5],inactive
same,outcome,[6],inactive
same,outcome,[7],inactive
same,outcome,[8],inactive
same,outcome,[9],inactive
same,outcome,[10],inactive
same,outcome,[11],inactive
CCN=C1C=CC(=C(c2ccc(N(CC)CC)cc2)c2ccc(N(CC)CC)cc2)c2ccccc21,outcome,[4],inactive
same,AC50,"CD69, CD69 (gene 969)",1.16 µM (active) and 1.01 µM (active)
same,AC50,[12],6.95 µM (active)
same,AC50,[13],2.24 µM (active)
same,AC50,SRD5A2 (gene 6716),0.166 µM (active)
same,AC50,SERPINA7 (gene 6906),4.51 µM (active)
CCCCCCCCCCCCCC[P+](CCCC)(CCCC)CCCC,AC50,IYD (gene 389434),97.6 µM (active)
same,AC50,[12],13.1 µM (active)
same,AC50,SRD5A2 (gene 6716),22.9 µM (active)
CCCCCCCCCCCCC[N+](C)(C)Cc1ccccc1,AC50,IYD (gene 389434),70.8 µM (active)
same,AC50,[12],18.2 µM (active)
same,AC50,[13],17.2 µM (active)
same,AC50,SRD5A2 (gene 6716),68.9 µM (active)
OC(O)C(F)(F)C(F)(F)F,outcome,[1],inactive
same,outcome,[2],inactive
same,outcome,[3],inactive
same,outcome,[4],inactive
same,outcome,"CD69, CD69 (gene 969)",inactive
same,outcome,[5],inactive
same,outcome,[6],inactive
same,outcome,[7],inactive
same,outcome,[8],inactive
same,outcome,[9],inactive
same,outcome,[10],inactive
same,outcome,[11],inactive
CCN=c1cc2oc3cc(NCC)c(C)cc3c(-c3ccccc3C(=O)OCC)c-2cc1C,AC50,[12],10 µM (active)
same,AC50,[13],0.603 µM (active)
same,AC50,SRD5A2 (gene 6716),6.06 µM (active)
CCC(Cc1c(I)cc(I)c(N)c1I)C(=O)O (centres undefined),AC50,SERPINA7 (gene 6906),43.1 µM (active)
O=C(c1ccccc1)c1ccc(O)cc1O,AC50,SERPINA7 (gene 6906),9.12 µM (active)
CCCCCCCC/C=C\CCCCCCCC(=O)N(C)CC(=O)O,AC50,IYD (gene 389434),58.2 µM (active)
same,outcome,[12],inactive
same,outcome,[13],inactive
same,outcome,SRD5A2 (gene 6716),inactive
same,AC50,SERPINA7 (gene 6906),5.56 µM (active)
CCCCCCCC/C=C\CCCCCCCC(=O)OCC(O)CO (centres undefined),AC50,IYD (gene 389434),68.1 µM (active)
O=C(Cl)C(F)(F)C(F)(F)C(F)(F)C(F)(F)C(F)(F)C(F)(F)C(F)(F)F,outcome,[1],inactive
same,outcome,[2],inactive
same,outcome,[3],inactive
same,outcome,[4],inactive
same,outcome,"CD69, CD69 (gene 969)",inactive
same,AC50,TTR (gene 7276),0.599 µM (active)
same,outcome,[11],inactive
O=C1C=CC(=O)N1c1ccccc1,AC50,[12],50 µM (active)
same,AC50,[13],50 µM (active)
same,AC50,SRD5A2 (gene 6716),22.3 µM (active)
